Test results: PubChem BioAssay
The source made the active and inactive calls.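 How the source made its calls, unless noted: active means visual image review flags a hit and inhibition of aggregation exceeds 20%; inconclusive means visual hit but inhibition at or below 20%; inactive means no hit on visual image review.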

How the values were obtained:
[1] = inhibitors of TNFa-induced NFkB p65 translocation, primary screen, imaging, HUVEC, MLSMR starter and 10KST1 sets (AID 438;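 active means inhibition above 20% together with a positive visual image hit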;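 further: compound added about 3h40 before a 20 min TNFalpha stimulation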;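 on inhibition: signal is the nuclear over cytoplasmic p65 intensity ratio per well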); details: HUVEC TNFa-induced p65 nuclear translocation; cell count: measured here: nuclei count (cytotoxicity indicator), at 2.08 µM; inhibition: at 2 µM, stronger effect = higher value, 0% TNFa-plus-vehicle, 100% no-TNFa wells
[2] = reduction of polyQ htt aggregates in cells – imaging, exon1htt(103Q)mCFP cells, high-content imaging, primary screen (AID 483); details: exon1htt(103Q)mCFP cell line, aggregate imaging, at 2 µM; inhibition of aggregation: stronger effect = higher value; nuclei count: measured here: cell count, toxicity;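 further: compound exposure lasted 3 days before fixation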;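 on nuclei count: percent of the per-plate median nuclei count of sample wells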
[3] = endothelial E-selectin expression blockers – imaging, HUVEC, immunofluorescence, MLSMR starter and 10KST1 sets, primary screen (AID 487;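 active means visually confirmed hit in the image check and inhibition above 20%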;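 on inhibition: signal is fraction of cell area covered by stained E-selectin grains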;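 on nuclei count: 100% = median nuclei count of all wells on the same plate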); details: HUVEC TNFalpha-induced E-selectin immunofluorescence imaging, at 2 µM; inhibition: stronger effect = higher value; nuclei count: measured here: cell number, toxicity
[4] = molecular target: Voltage-gated potassium channel subunit beta-2 (Rattus norvegicus) (UniProt P62483); test: inhibitors of rat Kvbeta2 reductase activity – biochemical, NADPH fluorescence, primary screen (AID 622;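 active means fluorescence slope higher than the sample average by over 3 SD, cut at about -0.22 in these data, passing the limit was not always enough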;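 further: slope of raw intensity against log time taken from 70 to 1610 s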); details: recombinant KvBeta, 4-cyanobenzaldehyde reduction, at 10 µM, stronger effect = higher value
Sequence of Voltage-gated potassium channel subunit beta-2 (Rattus norvegicus) (P62483 whole entry, looked up): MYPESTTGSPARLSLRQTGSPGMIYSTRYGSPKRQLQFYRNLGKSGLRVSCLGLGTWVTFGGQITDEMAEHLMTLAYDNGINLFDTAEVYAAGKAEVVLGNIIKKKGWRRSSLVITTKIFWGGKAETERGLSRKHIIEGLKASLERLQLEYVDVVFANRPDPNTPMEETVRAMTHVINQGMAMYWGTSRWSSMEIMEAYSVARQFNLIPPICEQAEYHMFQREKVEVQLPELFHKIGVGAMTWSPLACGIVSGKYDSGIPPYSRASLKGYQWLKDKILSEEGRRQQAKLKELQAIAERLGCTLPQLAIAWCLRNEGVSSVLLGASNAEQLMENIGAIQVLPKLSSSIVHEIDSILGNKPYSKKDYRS

[5] = molecular target: Voltage-gated potassium channel subunit beta-2 (Rattus norvegicus) (UniProt P62483); test: enhancers of rat Kvbeta2 NADPH turnover – biochemical, NADPH fluorescence, primary screen (AID 623;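 active means NADPH fluorescence slope more negative than the mean of all samples by about 3 SD, 99.7% confidence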;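 further: fluorescence intensity change per second fitted from 20 to 320 s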); details: Recombinant KvBeta, NADPH fluorescence decrease slope, 10 min; at 10 µM; stronger effect = lower value
[6] = molecular target: Alpha-2C adrenergic receptor (Homo sapiens) (UniProt P18825); test: compounds altering alpha2C-coupled GIRK flux – cell-based, HEK293 alpha2C/GIRK1/2, thallium flux, primary screen (AID 624;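 active means fluorescence slope after compound addition differing from the mean of all screened samples at 99.7% confidence, in either direction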;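 further: slope of fluorescence ratio to pre-addition baseline per second over 15 to 24 s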); details: thallium flux BTC fluorescence, at 10 µM, actives lie on both sides
Sequence of Alpha-2C adrenergic receptor (Homo sapiens) (P18825 whole entry, looked up): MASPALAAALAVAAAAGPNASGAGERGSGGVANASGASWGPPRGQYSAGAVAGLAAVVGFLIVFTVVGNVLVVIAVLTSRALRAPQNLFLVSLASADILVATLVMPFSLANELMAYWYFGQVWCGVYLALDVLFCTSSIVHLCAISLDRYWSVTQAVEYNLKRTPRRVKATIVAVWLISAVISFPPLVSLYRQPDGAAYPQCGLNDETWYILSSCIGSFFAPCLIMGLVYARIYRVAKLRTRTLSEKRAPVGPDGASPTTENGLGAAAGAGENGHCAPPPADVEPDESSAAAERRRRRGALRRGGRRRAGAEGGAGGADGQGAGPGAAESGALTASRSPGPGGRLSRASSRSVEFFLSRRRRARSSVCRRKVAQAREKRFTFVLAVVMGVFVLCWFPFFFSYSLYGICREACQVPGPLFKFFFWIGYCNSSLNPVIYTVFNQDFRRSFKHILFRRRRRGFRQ

[7] = blockers of RIG-like receptor reporter activation – cell-based, Sendai virus stimulus, luciferase, 10K MLSCN set, TLR/RLR signaling modifier project, primary screen (AID 602276;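 active means inhibition at or above 50% at 10 µM; inactive means inhibition below 50%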;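 further: firefly luciferase from ISG56 promoter only with Renilla not read in this screen; 0% = Sendai virus plus DMSO and 100% = medium plus DMSO without virus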); details: HEK293 RL24 IRF3 luciferase reporter, at 10 µM, stronger effect = higher value
[8] = TLR3 IRF3 reporter activation blockers – cell-based, poly I:C stimulus, luciferase, 10K MLSCN set, primary screen (AID 602277;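 active means inhibition of the reporter signal at or above 50%; inactive means inhibition below 50%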); details: HEK293-TLR3 RL24 IRF3 luciferase reporter, at 10 µM, stronger effect = higher value

SMILES | cell count [1] | inhibition [1] | inhibition of aggregation [2] | nuclei count [2] | inhibition [3] | nuclei count [3] | fluorescence slope [4] | NADPH fluorescence slope [5] | slope [6] | inhibition [7] | inhibition [8]
CC(=O)Nc1ccc(OC(=O)c2cccs2)cc1 | 716 | 10.2% (inactive) | -5% (inactive) | 107% | 27.9% (inactive) | 94.2% | -0.473 (inactive) | 5.9e-06 (inactive) | 0.00674 (inactive) | 8.66% (inactive) | 20% (inactive)
COc1ccc(OC)c(S(=O)(=O)N2CCC(C(=O)NCC3CCCO3)CC2)c1 (stereo not drawn) | 268 | 1.3% (inactive) | 10.7% (inactive) | 100% | -34.4% (inactive) | 115% | -0.352 (inactive) | 2.2e-05 (inactive) | 0.00611 (inactive) | 14.9% (inactive) | 20.2% (inactive)
Cc1cccc(-n2ncc3c(NCCCn4ccnc4)ncnc32)c1 | 604 | 1.3% (inactive) | 30.9% (inactive) | 99.7% | -29.8% (inactive) | 119% | -0.45 (inactive) | -4.7e-05 (inactive) | 0.00546 (inactive) | -63.1% (inactive) | -121% (inactive)
COc1ccc(C)cc1-n1c(N)c(C#N)c(C#N)c1-c1ccc(OC)c(OC)c1OC | 676 | -3.9% (inactive) | 16.9% (inactive) | 86% | -9.7% (inactive) | 105% | -0.537 (inactive) | 2.9e-05 (inactive) | 0.00611 (inactive) | 12% (inactive) | 32.6% (inactive)
C=CCN1C(=O)C2(c3ccccc31)C1CCCC=C1C(C#N)=C(N)C2(C#N)C#N (stereo not drawn) | 752 | -19.9% (inactive) | 10.4% (inactive) | 110% | 41% (inactive) | 101% | -0.559 (inactive) | -8.6e-06 (inactive) | 0.00492 (inactive) | -7.36% (inactive) | -8.22% (inactive)
COc1ccc(CCNc2nc(N3CCOCC3)nc(N3CCOCC3)n2)cc1OC | 229 | 10.4% (inactive) | 14.9% (inactive) | 66.5% | 15.6% (inactive) | 91.3% | -0.515 (inactive) | -3.3e-05 (inactive) | 0.00378 (inactive) | 15.3% (inactive) | 10.3% (inactive)
COc1ccc(CCNC(=O)CSc2nncn2N)cc1OC | 641 | -3.2% (inactive) | 24.1% (inactive) | 81.6% | -29.4% (inactive) | 122% | -0.345 (inactive) | -1.6e-05 (inactive) | 0.00364 (inactive) | 12.1% (inactive) | 21.1% (inactive)
COc1ccccc1N1CCN(C(=O)c2cc(C3CC3)on2)CC1 | 626 | -8.7% (inactive) | -1.6% (inactive) | 85.4% | 1.1% (inactive) | 95.8% | -0.607 (inactive) | -3.3e-05 (inactive) | 0.00629 (inactive) | -5.11% (inactive) | 26.8% (inactive)
Cn1c(C(=O)N2CCN(C(=O)c3ccco3)CC2)cc2c(=O)n3ccccc3nc21 | 323 | -3.3% (inactive) | -13.8% (inactive) | 111% | -116% (inactive) | 118% | -0.00798 (active) | 7.5e-06 (inactive) | 0.00582 (inactive) | 10.9% (inactive) | 18% (inactive)
CCOc1ccccc1NC(=O)CSc1nnc2c(CC)c(C)nc(N)n12 | 340 | -6.8% (inactive) | 1.5% (inactive) | 99.1% | 9.7% (inactive) | 92.7% | -0.305 (inactive) | -4e-05 (inactive) | 0.00576 (inactive) | -6.38% (inactive) | 98.4% (active)
COc1cc(Br)cc(/C=N/c2ncn[nH]2)c1O | 376 | -8.7% (inactive) | -2.5% (inactive) | 101% | -35% (inactive) | 117% | -0.467 (inactive) | 7.7e-05 (inactive) | 0.00616 (inactive) | 12.8% (inactive) | 24.8% (inactive)
CN(C)c1ccc(/C=C/c2ccncc2)cc1 | 311 | -5.5% (inactive) | 22.3% (inactive) | 83.5% | -76.4% (inactive) | 87.8% | -0.382 (inactive) | 1.7e-05 (inactive) | 0.00338 (inactive) | -62.5% (inactive) | -181% (inactive)
Cc1ccc(NC(=O)c2cc(-c3ccc(C)o3)nc3ccccc23)nc1 | 414 | 6.3% (inactive) | -7.9% (inactive) | 113% | 21.6% (inactive) | 106% | -0.12 (active) | 9.6e-06 (inactive) | 0.00591 (inactive) | -2.84% (inactive) | -17% (inactive)
COc1cccc(NC(=O)C2CCCN2C(=O)Nc2cccc(F)c2)c1 (stereo not drawn) | 584 | -15.1% (inactive) | -3.6% (inactive) | 86.9% | -62.2% (inactive) | 111% | -0.512 (inactive) | -5.6e-05 (inactive) | 0.00468 (inactive) | 9.51% (inactive) | 8.88% (inactive)
Cc1ccc2c(c1)CCCN2C(=O)Nc1ccc2c(c1)OCO2 | 365 | -0.8% (inactive) | -9.3% (inactive) | 102% | -34.4% (inactive) | 102% | -0.592 (inactive) | -4.4e-05 (inactive) | 0.00347 (inactive) | 13.6% (inactive) | 14.5% (inactive)
Nc1ncnc2nc(Sc3ccc(Cl)cc3)[nH]c12 | 645 | -8.5% (inactive) | -5.4% (inactive) | 108% | -12.5% (inactive) | 108% | -0.555 (inactive) | -6.5e-06 (inactive) | 0.00627 (inactive) | 10.1% (inactive) | 12.5% (inactive)
CCOc1ccc(N(CC)C(=O)COc2cc(=O)n(C)c3ccccc23)cc1 | 622 | 16.5% (inactive) | -19.7% (inactive) | 101% | -47.3% (inactive) | 118% | -0.516 (inactive) | 7.5e-06 (inactive) | 0.0065 (inactive) | 12.4% (inactive) | 29.8% (inactive)
O=C1CC(c2ccccc2)CC(O)=C1C=NCCN1CCOCC1 (stereo not drawn) | 541 | -2.9% (inactive) | 24.1% (inactive) | 94.3% | 37.7% (inactive) | 99.1% | -0.441 (inactive) | 1.8e-05 (inactive) | 0.00626 (inactive) | 7.02% (inactive) | 31.4% (inactive)
Cc1ccc(-c2nn3c(C)nnc3s2)cc1N | 385 | 7.5% (inactive) | 9.7% (inactive) | 82% | 4.3% (inactive) | 114% | -0.405 (inactive) | -3e-05 (inactive) | 0.00541 (inactive) | -7.7% (inactive) | -47.2% (inactive)
O=C(O)C1C2C=CC(C3CC23)C1C(=O)NCCc1ccccc1 (stereo not drawn) | 494 | -7.5% (inactive) | 19.2% (inactive) | 54% | -50% (inactive) | 104% | -0.467 (inactive) | -3.5e-05 (inactive) | 0.00628 (inactive) | -3.61% (inactive) | 11.6% (inactive)
Cc1c(C(=O)OCCOC(C)C)[nH]c2c1C(=O)CC(c1ccco1)C2 (stereo not drawn) | 482 | 18% (inactive) | -3.7% (inactive) | 5.8% | -59.6% (inactive) | 83.1% | -0.553 (inactive) | -3.5e-05 (inactive) | 0.00564 (inactive) | 13.8% (inactive) | 82.1% (active)
CCCCP(=O)(CCCC)c1ccccc1C(=O)O | 404 | -2.2% (inactive) | 12.2% (inactive) | 81.7% | -21.2% (inactive) | 87.7% | -0.421 (inactive) | -9.2e-05 (inactive) | 0.00521 (inactive) | 6.88% (inactive) | 21.9% (inactive)
CCCSc1nc2c(cnn2-c2ccc(C)cc2)c(=O)[nH]1 | 671 | -5.8% (inactive) | -5.9% (inactive) | 115% | -17.4% (inactive) | 113% | -0.545 (inactive) | -5.2e-06 (inactive) | 0.0075 (inactive) | -9.65% (inactive) | 10.6% (inactive)
COc1cccc(-c2nnc(NC(C)=O)o2)c1 | 694 | 0.3% (inactive) | -16.5% (inactive) | 99.5% | -24.3% (inactive) | 118% | -0.407 (inactive) | -6.1e-05 (inactive) | 0.00477 (inactive) | -11% (inactive) | 6.47% (inactive)
Brc1ccc(-c2csc(/N=C/N3CCOCC3)n2)cc1 | 531 | -3.6% (inactive) | -0.1% (inactive) | 97.4% | 13.5% (inactive) | 102% | -0.521 (inactive) | -8.8e-05 (inactive) | 0.00566 (inactive) | -73.1% (inactive) | -171% (inactive)
CCc1c(C)nc2ncnn2c1NCCc1ccc(OC)c(OC)c1 | 447 | -1.6% (inactive) | -8% (inactive) | 95.4% | 7.1% (inactive) | 97.7% | -0.323 (inactive) | -7.8e-05 (inactive) | 0.00477 (inactive) | 8.69% (inactive) | -1.81% (inactive)
CC1Cc2nc(SCC(=O)Nc3ccccc3F)n(C)c(=O)c2S1 (stereo not drawn) | 385 | 4.4% (inactive) | -9.2% (inactive) | 98.4% | -15% (inactive) | 113% | -0.505 (inactive) | -2.1e-05 (inactive) | 0.00529 (inactive) | 10.7% (inactive) | 3.28% (inactive)
COc1ccc(C)cc1NC(=O)C1CCN(S(=O)(=O)c2cccc3cccnc23)CC1 | 539 | -6.5% (inactive) | 13.2% (inactive) | 76.6% | -6.8% (inactive) | 106% | -0.535 (inactive) | -4.1e-05 (inactive) | 0.00559 (inactive) | 14.3% (inactive) | 30.4% (inactive)
